This is a sample that favours compounds with a hit; in the whole collection about 10% have one here.
HPGD block = qHTS Assay for Inhibitors of HPGD (15-Hydroxyprostaglandin Dehydrogenase) | 15-hydroxyprostaglandin dehydrogenase [NAD(+)] (Homo sapiens), P15428 | Potency, µM, most hits filed as inhibitors | 150,000 tested, 4.3% active | purified HPGD, NADH fluorescence kinetic, PGE2 substrate
Target sequence (P15428 whole entry, looked up): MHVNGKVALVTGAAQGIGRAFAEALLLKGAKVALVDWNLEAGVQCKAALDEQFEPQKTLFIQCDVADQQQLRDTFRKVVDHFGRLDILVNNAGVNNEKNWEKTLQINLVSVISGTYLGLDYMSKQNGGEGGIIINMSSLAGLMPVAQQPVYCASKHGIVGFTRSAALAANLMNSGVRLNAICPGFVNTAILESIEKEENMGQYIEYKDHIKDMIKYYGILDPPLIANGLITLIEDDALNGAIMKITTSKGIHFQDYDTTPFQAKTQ
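20 nM HPGD preincubated 15 min at room temperature with compound in 50 mM Tris-HCl pH 8, 0.01% Tween 20. Started with 1 mM NAD+ and 30 uM prostaglandin E2; NADH fluorescence (360/450 nm) read 5 times over 30-s intervals, last minus first.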
Luc counter = Counterscreen for Luciferase (Kinase-Glo TM) Inhibition | Luciferin 4-monooxygenase (Photuris pensylvanica), Q27757 | Kinase-Glo luciferase, ATP luminescence, 8 min | Potency, µM (series often up to 38.3 µM), most hits filed as inhibitors | 200,000 tested, 0.28% active | AID 1379, 2008; active = well fitted inhibition curve with a large enough effect; inconclusive = small, poorly fitted or top-dose-only effect; also: nearly all actives have a fitted effect of over 60% in size
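Inhibition of Kinase-Glo luciferase light generation was assessed at 10 uM ATP in pH 7.2 imidazole buffer, with luminescence measured after eight minutes at ambient temperature.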
IMPase inh = qHTS Assay for Identifying the Cell-Membrane Permeable IMPase Inhibitors. AID 901, 2007. Inositol monophosphatase 1 (Rattus norvegicus), P97697. 120,000 tested, under 10 active. inhibition (IP1 accumulation), % at 46.1 µM. CHO-M1 cells, IP1 accumulation, HTRF TR-FRET ratio; active = well fitted curve in the direction sought with a large enough effect in the signal ratio, not every such curve was filed as active; inconclusive = small, poorly fitted or top-dose-only effect, or a change in a side signal; inactive = no such curve, though single readings can be large or run the other way; the % refers to the signal ratio;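 also: cells stimulated with carbachol in lithium chloride buffer; higher means more IMPase inhibition seen as more IP1 and lower FRET ratio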
Target sequence (P97697 whole entry, looked up): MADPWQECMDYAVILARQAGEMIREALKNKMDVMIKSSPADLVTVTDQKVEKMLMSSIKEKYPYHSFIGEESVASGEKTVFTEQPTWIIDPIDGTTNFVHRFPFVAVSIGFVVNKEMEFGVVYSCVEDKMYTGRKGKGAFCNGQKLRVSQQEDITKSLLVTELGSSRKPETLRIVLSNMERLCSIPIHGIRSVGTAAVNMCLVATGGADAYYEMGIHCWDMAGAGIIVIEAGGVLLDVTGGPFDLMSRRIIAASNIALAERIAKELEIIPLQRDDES
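CHO-M1 cells (CHO stably expressing M1 receptor), compound up to 46 uM final, stimulated with carbachol (50 uM as added) in buffer with 50mM LiCl, pH 7.4, 30 min at 37C. Cytosolic IP1 read by TR-FRET; AC50 from Hill fits.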
ALDH1A1 inh = qHTS Assay for Inhibitors of Aldehyde Dehydrogenase 1 (ALDH1A1) | Potency, µM (top dose mostly 75.3 µM), hits mostly inhibitors | Purified ALDH1A1, NADH fluorescence, propionaldehyde substrate | Aldehyde dehydrogenase 1A1 (Homo sapiens), P00352 | AID 1030, 2008 | 220,000 tested, 7.3% active
PNC assembly inh = High Content Assay for Compounds that inhibit the Assembly of the Perinucleolar Compartment; PC3M PTB-GFP, PNC prevalence imaging, 16 h; active compounds read low; activity change (PNC), negative = inhibition, % at 10 µM; 140,000 tested, 3.1% active; AID 2417, 2010;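 active = readout at or below -70, meaning at least 70% loss of cells showing the perinucleolar compartment, a nuclear body marking cancer cells; inconclusive = readout between -30 and a set limit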
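PC3M cells stably expressing PTB-GFP, 750–1000 cells/well, treated 16 h at 37 °C with compound (23 nl of library stock), in duplicate. After paraformaldehyde fixation and Hoechst stain, imaged at 20x; PNC prevalence scored by image analysis.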
Lamin A splicing = qHTS Assay for Modulators of Lamin A Splicing. HeLa LMNA splicing GFP/RFP minigene ratio, 48 h. 200,000 tested, 0.01% active. Potency, µM (highest dose often 46.1 µM), most hits filed as inhibitors; active = well fitted inhibition curve with a large enough effect in the signal ratio, with a control signal flat, not every such curve was filed as active; inconclusive = small, poorly fitted or top-dose-only effect, or effect the other way, or a change in a side signal; the % refers to the signal ratio
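S3 HeLa cells stably expressing lamin A-EGFP splicing minigene plus DsRed2, 600 cells/well, 48 h compound exposure at 37C. Laser-scanning cytometry; analysed as GFP (500-530 nm)/RFP (575-640 nm) total intensity ratio; 0.5% DMSO vehicle.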
Large screens that a line does not name were inactive. Unless noted, calls follow the shape of the dose curve; as a rule, active = well fitted inhibition curve with a large enough effect (not every such curve was filed as active); inconclusive = small, poorly fitted or top-dose-only effect, or another doubt; inactive = no such curve, though single readings can be large or run the other way.

CCN(CC)S(=O)(=O)c1ccc2oc(C(=O)N3CCc4ccccc4C3)c(C)c2c1	HPGD block 28µM, ALDH1A1 inh inconclusive, PNC assembly inh inconclusive, Lamin A splicing inconclusive (no result: IMPase inh)
COc1ccc2cc(C(=O)NCc3ccco3)c(=O)oc2c1	HPGD block inconclusive, ALDH1A1 inh inconclusive, PNC assembly inh inconclusive
Nc1c(-c2ccccc2Cl)cnn1-c1cccc([N+](=O)[O-])c1	HPGD block 14µM
COc1ccc2c(=O)c3c(=O)n(Cc4ccco4)c(-c4cc(OC)c(OC)c(OC)c4)nc3oc2c1	none
COCCn1nnnc1C(c1cc2c(C)cc(C)cc2[nH]c1=O)N1CCCCCC1 (stereo not given)	HPGD block inconclusive, ALDH1A1 inh inconclusive
CC(=O)Nc1ccc2c(c1)ncn2C	ALDH1A1 inh 35µM
Cn1c(N2CCN(C(=O)NCc3ccccc3)CC2)nc2ccccc21	ALDH1A1 inh 3.98µM, PNC assembly inh inconclusive
COc1ccc(-n2c(=O)c3c4c(sc3n3c(SC(C)C)nnc23)COC(C(C)C)C4)cc1 (stereo not given)	none (no result: HPGD block, Luc counter, ALDH1A1 inh, PNC assembly inh, Lamin A splicing)
Cc1c(C(=O)N2CCc3ccccc3C2)oc2ccc(S(=O)(=O)N3CC(C)CC(C)C3)cc12 (stereo not given)	Lamin A splicing inconclusive (no result: IMPase inh)
S=c1nc[nH]c2c1sc1nc(N3CCOCC3)c3c(c12)CCCC3	ALDH1A1 inh 1.4µM, Lamin A splicing inconclusive (no result: HPGD block, IMPase inh, PNC assembly inh)
O=C(O)CSc1cc(NS(=O)(=O)c2cccc([N+](=O)[O-])c2)c2ccccc2c1O	ALDH1A1 inh 3.5µM (no result: HPGD block, Luc counter, IMPase inh, PNC assembly inh, Lamin A splicing)
COc1cccc2c1CCC1=CC(=O)CC[C@@]12C	ALDH1A1 inh inconclusive (no result: IMPase inh, PNC assembly inh, Lamin A splicing)
CCN(C(=O)c1cc2cccc(OC)c2oc1=O)c1ccccc1	HPGD block 22µM
O=C(NCc1ccc(F)cc1)C(=O)NCC(c1ccc2c(c1)OCO2)N1CCOCC1 (stereo not given)	none (no result: HPGD block, Luc counter, IMPase inh, ALDH1A1 inh, PNC assembly inh)
CCn1c(=S)[nH]c2cc(S(=O)(=O)N3CCCCC3)ccc21	ALDH1A1 inh 7.08µM, Lamin A splicing inconclusive
CCCn1c(N2CCN(CC(=O)Nc3ccc4c(c3)OCCO4)CC2)nc2ccccc21	ALDH1A1 inh 25µM
Cc1cc(OCc2ccc(C(=O)n3cccn3)o2)ccc1Cl	HPGD block 31.6µM, PNC assembly inh -118.9
COc1cc(C=O)ccc1OS(=O)(=O)c1ccc(NC(C)=O)cc1	ALDH1A1 inh inconclusive (no result: IMPase inh)
O=[N+]([O-])c1cccc(-c2ccc(/C=N/n3c(-c4ccccc4)n[nH]c3=S)o2)c1	HPGD block inconclusive, PNC assembly inh inconclusive
CSc1nc2sc3c(c2c(=O)n1C)CCC(C)C3 (stereo not given)	ALDH1A1 inh 25µM
COc1ccc(Nc2ncnc3onc(C)c23)c(OC)c1	none (no result: HPGD block, Luc counter, IMPase inh, ALDH1A1 inh, PNC assembly inh)
CC(=O)Nc1ccc(S(=O)(=O)N2CCc3nc(-c4ccccc4)c4c(c3C2)CO[C@@H](C)C4)cc1	none (no result: IMPase inh, PNC assembly inh)
CC(O)c1nc2ccccc2n1CC(=O)Nc1ccc2c(c1)OCCO2 (stereo not given)	none (no result: HPGD block, IMPase inh, PNC assembly inh)
Cc1cc(NC(=O)C2CC2)n(-c2nc3ccccc3s2)n1	ALDH1A1 inh inconclusive (no result: HPGD block, IMPase inh, PNC assembly inh)
CCN(CCO)c1nc(SC)nc2c1sc1nc(-c3ccco3)c3c(c12)CCC3	HPGD block inconclusive, ALDH1A1 inh 2µM, PNC assembly inh inconclusive, Lamin A splicing inconclusive
CCOC(=O)Cn1c(=O)c2c(nc(N3CCOCC3)n2C)n(C)c1=O	none
O=C(c1ccccc1)c1cc(F)c(N2CCOCC2)cc1Cl	HPGD block 20µM
CCOc1ccc(-c2nn[nH]n2)cc1	none
Cc1cccc(-c2noc(-c3ccoc3C)n2)c1	none (no result: HPGD block, IMPase inh, PNC assembly inh)
COC(=O)N1CCC[C@@]2(CCN(C(=O)Nc3ccc(OC)cc3)C2)C1	none (no result: IMPase inh, PNC assembly inh, Lamin A splicing)
CC(C)(C)OC(=O)NCc1nc(N)n[nH]1	PNC assembly inh -100.0
O=C(Nc1ccccc1)NC1(C(=O)NCc2cccs2)CCCCC1	HPGD block inconclusive, ALDH1A1 inh inconclusive, PNC assembly inh -95.7
